# Results published in PubChem BioAssay (NCATS).
# Several values for one entry are separate records, joined by “and”; a condition that tells them apart may be missing. Equal entries are not always repeated. Records with an inconclusive call do not appear. A call without a number means that no potency is given here. Activity calls are given as the source filed them. Unless noted, calls come from the whole dose curve; as a rule, active = well fitted curve in the direction sought with a large enough effect; inconclusive = small, poorly fitted or top-dose-only effect, or another doubt; inactive = no such curve, though single readings can be large; an effect the other way counts as inactive or inconclusive.
# How the values were obtained:
# [1] = qHTS Assay for Lipid Storage Modulators (AID 1519; calls by dose curve); conditions: Drosophila S3 cells, BODIPY lipid droplet/cell ratio, laser cytometry, cells loaded with oleic acid
# How it was run: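 Cells seeded at 5,000 per well were treated with compounds over a concentration series and loaded with oleic acid (400 uM, as added). Lipid droplet fluorescence (488 nm excitation, 500-530 nm channel) was read by laser-scanning cytometry and normalized to 20 uM Triacsin C.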
# [2] = molecular target: Alpha-galactosidase A (Homo sapiens) (UniProt P06280); assay: Counterscreen for Glucocerebrosidase Inhibitors: qHTS Assay for Human alpha-Galactosidase at pH 4.5 (AID 992); conditions: purified enzyme, fluorogenic substrate; series mostly up to 76.9 µM
# Alpha-galactosidase A (Homo sapiens), sequence (P06280 whole entry, looked up): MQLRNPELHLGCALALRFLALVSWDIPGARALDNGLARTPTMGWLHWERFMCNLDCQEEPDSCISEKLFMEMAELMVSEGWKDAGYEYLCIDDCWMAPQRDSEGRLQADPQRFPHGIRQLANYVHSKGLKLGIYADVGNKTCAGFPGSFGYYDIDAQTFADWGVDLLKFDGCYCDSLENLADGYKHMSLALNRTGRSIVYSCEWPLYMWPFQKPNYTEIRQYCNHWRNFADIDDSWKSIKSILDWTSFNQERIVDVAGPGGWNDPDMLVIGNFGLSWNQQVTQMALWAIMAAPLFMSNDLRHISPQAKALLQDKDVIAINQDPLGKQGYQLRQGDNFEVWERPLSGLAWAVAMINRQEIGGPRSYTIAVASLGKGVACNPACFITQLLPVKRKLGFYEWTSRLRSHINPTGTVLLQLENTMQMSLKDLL
# How it was run: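 Quantitative HTS: compounds tested from 0.7 nM up to 77 uM against 2 nM enzyme with 80 uM 4-MU alpha-D-galactopyranoside. The 20 min room-temperature reaction is stopped with 1M NaOH/1M glycine, pH 10.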
# [3] = molecular target: alpha-glucosidase (Oryza sativa, rice) (UniProt Q653V4); assay: Counterscreen for Glucocerebrosidase Inhibitors: qHTS Assay for Rice alpha-Glucosidase at pH 5.0 (AID 997); conditions: rice alpha-glucosidase enzyme activity; series mostly up to 76.9 µM
# How it was run: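 Rice alpha-glucosidase (4 nM final) with 400 uM 4-methylumbelliferyl-alpha-D-glucopyranoside in citrate buffer pH 5.0, 20 min at room temperature, stopped at pH 10; fluorescence 365/440 nm, compounds 0.7 nM–77 uM, AC50 from Hill fits.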
# [4] = Cell Viability - LYMP2-006 (AID 978); conditions: LYMP2-006 lymphoblastoid cell viability, qHTS; series mostly up to 92.2 µM; note: nearly all actives have a fitted effect of over 60% in size
# How it was run: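 Human lymphoblastoid cells, 2500 per well, were preincubated 5 hr at 37 C, then exposed to compounds for 24 hr at 37 C in complete medium. Viability was read as intracellular ATP by CellTiter-Glo luminescence; AC50 from Hill-equation fits of qHTS concentration-response data.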
# [5] = Cell Viability - LYMP2-007 (AID 979); conditions: LYMP2-007 lymphoblastoid cell viability; series mostly up to 92.2 µM;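 note: cells exposed to compound for 24 h before reading; nearly all actives have a fitted effect of over 60% in size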
# How it was run: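 Luminescent ATP signal (CellTiter-Glo) serves as the viability read-out after 24 hr compound treatment of lymphoblastoid cells in complete medium at 37 C. Concentration-response data were fitted to the Hill equation to give AC50 values.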
# [6] = Cell Viability - LYMP2-008 (AID 980); conditions: LYMP2-008 lymphoblastoid cell viability, qHTS; series mostly up to 92.2 µM; note: nearly all actives have a fitted effect of over 60% in size
# How it was run: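 qHTS, human lymphoblastoid line, 2500 cells/well; 5 hr preincubation, 24 hr compound, 37 C. CellTiter-Glo ATP luminescence. AC50 via Hill equation. Tetraoctylammonium bromide positive control.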
# [7] = Cell Viability - LYMP2-010 (AID 981); conditions: LYMP2-010 lymphoblastoid cell viability, qHTS; series mostly up to 92.2 µM; note: nearly all actives have a fitted effect of over 55% in size
# How it was run: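 Luminescent ATP signal (CellTiter-Glo) served as the viability read-out. Cells of the human lymphoblastoid line were treated with compound over a concentration range for 24 hours at 37 C, and AC50 values came from Hill-equation modeling.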
# [8] = Cell Viability - LYMP2-012 (AID 982); conditions: LYMP2-012 lymphoblastoid cell viability qHTS; series mostly up to 92.2 µM;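 note: cellular ATP by luciferase luminescence where a drop means cytotoxicity; cells exposed to compound for one day before reading; nearly all actives have a fitted effect of over 55% in size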
# [9] = Cell Viability - LYMP2-014 (AID 983); conditions: LYMP2-014 lymphoblastoid cells, viability qHTS; series mostly up to 92.2 µM; note: nearly all actives have a fitted effect of over 50% in size
# How it was run: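 Luminescent ATP signal (CellTiter-Glo, 30 min at room temperature) serves as the viability read-out after 24 hr compound exposure at 37 C. Cells were seeded at 2500 per well and settled 5 hr beforehand.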
# [10] = Cell Viability - LYMP2-016 (AID 984); conditions: LYMP2-016 lymphoblastoid cell viability, qHTS; series mostly up to 92.2 µM; note: nearly all actives have a fitted effect of over 55% in size
# How it was run: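 Human lymphoblastoid cells (LYMP2-016), 2500/well in complete medium, preincubated 5 hr at 37 C, then compound-treated 24 hr at 37 C. Intracellular ATP read by CellTiter-Glo luminescence after 30 min at room temperature; AC50 from Hill-equation concentration-response fits.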
# [11] = Cell Viability - LYMP2-018 (AID 985); conditions: LYMP2-018 lymphoblastoid cells, viability (qHTS); series mostly up to 92.2 µM; note: nearly all actives have a fitted effect of over 50% in size
# How it was run: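 Luminescent ATP signal (CellTiter-Glo, read after 30 min at room temperature) reports viable cells after 24 hr compound treatment at 37 C. Concentration-response data were fitted to the standard Hill equation for AC50.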
# [12] = Cell Viability - LYMP2-020 (AID 986); conditions: series mostly up to 92.2 µM; note: nearly all actives have a fitted effect of over 55% in size
# How it was run: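 Luminescent ATP signal (CellTiter-Glo, 30 min at room temperature) is the read-out after 24 h compound treatment of lymphoblastoid cells at 37 C. AC50 values come from Hill-equation fits across concentrations.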
# [13] = Cell Viability - LYMP2-022 (AID 987); conditions: LYMP2-022 lymphoblastoid cell viability; series mostly up to 92.2 µM; note: nearly all actives have a fitted effect of over 55% in size
# How it was run: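 qHTS: human lymphoblastoid cells 2500/well; 5 hr 37 C; cpd added; 24 hr 37 C; CellTiter-Glo, 30 min RT; luminescence. AC50 via Hill fit; tetraoctylammonium bromide positive ctrl.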
# [14] = Cell Viability - LYMP2-024 (AID 988); conditions: LYMP2-024 lymphoblastoid cell viability; series mostly up to 92.2 µM; note: nearly all actives have a fitted effect of over 60% in size
# How it was run: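 Steps: seed 2500 cells/well, 5 hr 37 C; add compound, 24 hr 37 C; add CellTiter-Glo, 30 min room temperature; read luminescence. AC50 derived by Hill modelling of concentration-dependent ATP loss.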
# [15] = Cell Viability - LYMP2-026 (AID 989); conditions: LYMP2-026 lymphoblastoid cell viability, qHTS; series mostly up to 92.2 µM; note: nearly all actives have a fitted effect of over 50% in size
# How it was run: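 Luminescent ATP signal (CellTiter-Glo, 30 min room temperature) measures viable lymphoblastoid cells after 24 hr compound treatment at 37 C. Decreased ATP reflects acute toxicity; AC50 values come from Hill-equation modeling.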
# [16] = Cell Viability - LYMP1-002 - Assay at 24 hr (AID 993); conditions: LYMP1-002 lymphoblastoid cells viability; series mostly up to 92.2 µM
# How it was run: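 Cells plated 2500/well, 5 hr 37 C; compounds added, 24 hr 37 C; CellTiter-Glo added, 30 min RT; luminescence read. Tetraoctylammonium bromide positive control. Hill-equation AC50.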
# [17] = Cell Viability - LYMP1-002 - Assay at 40 hr (AID 994); conditions: LYMP1-002 lymphoblastoid cell viability; series mostly up to 92.2 µM; note: nearly all actives have a fitted effect of over 60% in size
# How it was run: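 Luminescent ATP signal served as the viability readout, with decreases taken as toxicity. Cells were treated with compounds across a concentration range for 40 hours at 37 C, and AC50 values came from standard Hill modeling.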
# [18] = measured here: cell count channel max response
# [19] = measured here: lipid channel max response
smiles,measurement,setting,value
COc1ccc(CN(CCN(C)C)c2ncccn2)cc1,"activity change, negative = inhibition",[1]; at 57.5 µM (top of the series),7.7% (inactive)
same,max response,[1]; [18],6.82%
same,max response,[1]; [19],17.3%
O=C(O)CCC(=O)Nc1ccc(S(=O)(=O)Nc2nccs2)cc1,"activity change, negative = inhibition",[1]; at 25.7 µM (top of the series),0.767% (inactive)
same,"activity change, negative = inhibition",[1]; at 57.5 µM (top of the series),7.18% (inactive)
same,max response,[1]; [18],5.61% and 16.3%
same,max response,[1]; [19],3.26% and 28.6%
c1ccc(CC2=NCCN2)cc1,"activity change, negative = inhibition",[1]; at 25.7 µM (top of the series),0.322% (inactive)
same,"activity change, negative = inhibition",[1]; at 57.5 µM (top of the series),2.41% (inactive)
same,max response,[1]; [18],-5.46% and 11.2%
same,max response,[1]; [19],-4.35% and 15.7%
CN(C)CCC[C@@]1(c2ccc(F)cc2)OCc2cc(C#N)ccc21,outcome,[2],inactive
same,outcome,[3],inactive
same,"activity change, negative = inhibition",[1]; at 57.5 µM (top of the series),0.0614% (inactive) and -1.76% (inactive)
same,max response,[1]; [18],5.54% and 6.49%
same,max response,[1]; [19],4.25% and 5%
NS(=O)(=O)c1cc(C(=O)O)cc(N2CCCC2)c1Oc1ccccc1,"activity change, negative = inhibition",[1]; at 25.7 µM (top of the series),-4.05% (inactive)
same,max response,[1]; [18],-4.21%
same,max response,[1]; [19],-6.59%
COc1ccc(C(=O)c2ccccc2)c(O)c1,outcome,[4],inactive
same,outcome,[5],inactive
same,outcome,[6],inactive
same,outcome,[7],inactive
same,outcome,[8],inactive
same,outcome,[9],inactive
same,outcome,[10],inactive
same,Potency,[11],inactive
same,Potency,[12],inactive
same,outcome,[13],inactive
same,Potency,[14],inactive
same,outcome,[15],inactive
same,outcome,[16],inactive
same,Potency,[17],inactive
same,"activity change, negative = inhibition",[1]; at 25.7 µM (top of the series),-0.0822% (inactive)
same,"activity change, negative = inhibition",[1]; at 57.5 µM (top of the series),9.05% (inactive)
same,max response,[1]; [18],-14% and -2.88%
same,max response,[1]; [19],-14.1% and 8.45%
NC(=O)c1ccccc1O,outcome,[4],inactive
same,outcome,[5],inactive
same,outcome,[6],inactive
same,outcome,[7],inactive
same,outcome,[8],inactive
same,outcome,[9],inactive
same,outcome,[10],inactive
same,Potency,[11],inactive
same,Potency,[12],inactive
same,outcome,[13],inactive
same,Potency,[14],inactive
same,outcome,[15],inactive
same,outcome,[16],inactive
same,Potency,[17],inactive
same,"activity change, negative = inhibition",[1]; at 57.5 µM (top of the series),8.72% (inactive)
same,max response,[1]; [18],13.3%
same,max response,[1]; [19],29.8%
C/C=C/c1ccc(O)c(OC)c1,outcome,[4],inactive
same,outcome,[5],inactive
same,outcome,[6],inactive
same,outcome,[7],inactive
same,outcome,[8],inactive
same,outcome,[9],inactive
same,outcome,[10],inactive
same,Potency,[11],inactive
same,Potency,[12],inactive
same,outcome,[13],inactive
same,Potency,[14],inactive
same,outcome,[15],inactive
same,outcome,[16],inactive
same,Potency,[17],inactive
Nc1ccc(S(=O)(=O)Nc2cnc3ccccc3n2)cc1,"activity change, negative = inhibition",[1]; at 25.7 µM (top of the series),-4.76% (inactive)
same,max response,[1]; [18],-5.93%
same,max response,[1]; [19],-10.6%
COc1ccc(C(=O)c2ccccc2O)c(O)c1,"activity change, negative = inhibition",[1]; at 25.7 µM (top of the series),-7.39% (inactive)
same,"activity change, negative = inhibition",[1]; at 57.5 µM (top of the series),4.5% (inactive)
same,max response,[1]; [18],-10.6% and 8.18%
same,max response,[1]; [19],-18.3% and 15.8%
CN1CCC[C@@H]1CCO[C@](C)(c1ccccc1)c1ccc(Cl)cc1,outcome,[2],inactive
same,outcome,[3],inactive
same,"activity change, negative = inhibition",[1]; at 25.7 µM (top of the series),-6.95% (inactive)
same,max response,[1]; [18],-6.75%
same,max response,[1]; [19],-13.1%
NS(=O)(=O)Cc1noc2ccccc12,outcome,[2],inactive
same,outcome,[3],inactive
CCN(CC)CCNC(=O)COc1ccc(OC)cc1,"activity change, negative = inhibition",[1]; at 25.7 µM (top of the series),-2.56% (inactive)
same,"activity change, negative = inhibition",[1]; at 57.5 µM (top of the series),3.31% (inactive)
same,max response,[1]; [18],7.9% and 27.2%
same,max response,[1]; [19],4.41% and 33.1%
CCOc1ccccc1C(N)=O,outcome,[4],inactive
same,outcome,[5],inactive
same,outcome,[6],inactive
same,outcome,[7],inactive
same,outcome,[8],inactive
same,outcome,[9],inactive
same,outcome,[10],inactive
same,Potency,[11],inactive
same,Potency,[12],inactive
same,outcome,[13],inactive
same,Potency,[14],inactive
same,outcome,[15],inactive
same,outcome,[16],inactive
same,Potency,[17],inactive
